CHX counter – Cycloheximide Counterscreen for Small Molecule Inhibitors of Shiga Toxin | max response, % | hit rate 12% among 300,000 | cell reporter, cycloheximide protein synthesis inhibition counterscreen; in the data active = max response mostly above about 13%, no sharp cut-off; inactive = mostly below about 14%; note: read at 38.3 µM for the half of the compounds with a filed dose; 0% is about no effect
Tb PYK inh – qHTS of Trypanosoma Brucei Inhibitors; pyruvate kinase (Trypanosoma brucei), Q57TT1; TbPYK enzyme, Kinase-Glo Plus ATP luminescence, 45 min; Potency, µM (top dose mostly 76.8 µM), for inactives: at the highest dose activity, negative = inhibition, hits mostly inhibitors; hit rate 0.12% among 410,000; note: potency is the fitted concentration of half-maximal effect; % is set by controls: 0 for no effect and ±100 for the full control effect; nearly all actives have a fitted effect of over 50% in size
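In this concentration-response screen, enzyme-free wells defined baseline while DMSO plates tracked drift. Each reaction combined TbPYK, substrate, compound and 130 uM ADP for 45 min at room temperature. Kinase-Glo Plus luminescence gave the signal.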
FBPA Giardia inh – qHTS Assay for Inhibitors of Fructose-1,6-bisphosphate Aldolase from Giardia Lamblia | purified Giardia FBPA | Potency, µM (series often up to 59.6 µM), for the others: top-dose activity, negative = inhibition, most hits filed as inhibitors | A8B2U2 | hit rate 0.71% among 290,000; note: potency is the fitted concentration of half-maximal effect; % is set by controls: 0 for no effect and ±100 for the full control effect; nearly all actives have a fitted effect of over 55% in size
Target sequence (A8B2U2 whole entry, looked up): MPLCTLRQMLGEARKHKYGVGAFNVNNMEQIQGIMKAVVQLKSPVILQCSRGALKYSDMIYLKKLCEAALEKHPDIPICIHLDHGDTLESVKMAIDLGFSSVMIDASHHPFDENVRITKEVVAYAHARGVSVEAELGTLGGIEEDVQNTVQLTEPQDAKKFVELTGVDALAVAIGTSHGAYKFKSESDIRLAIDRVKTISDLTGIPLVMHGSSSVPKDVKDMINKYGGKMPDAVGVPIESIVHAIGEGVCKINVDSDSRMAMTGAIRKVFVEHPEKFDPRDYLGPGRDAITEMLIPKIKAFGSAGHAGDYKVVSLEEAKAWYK
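40 nM FBPA preincubated 10 min at RT with compound (up to 57.5 uM final), then substrate plus GAPDH/TPI/NAD/arsenate coupling and diaphorase/resazurin added. Fluorescence read after 20 min at RT, 525/598 nm.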
LmPK inhibitor – qHTS Assay for Inhibitors of Leishmania Mexicana Pyruvate Kinase (LmPK); Potency, µM (doses to about 57.5 µM), for inactives: at the top dose activity change, negative = inhibition, usual class: inhibitors; AID 1721, 2009; hit rate 0.37% among 290,000; purified LmPK, Kinase-Glo ATP luminescence, 1 h; note: potency is the fitted concentration of half-maximal effect; % is set by controls: 0 for no effect and ±100 for the full control effect
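In 50 mM imidazole pH 7.2 with 7 mM MgCl2, LmPK (0.1 nM) turned over PEP (0.5 mM) and ADP (0.1 mM) for 1 h at room temperature. Luciferase read-out of ATP.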
Sm TGR inh – qHTS Assay for the Inhibitors of Schistosoma Mansoni Peroxiredoxins | purified TGR, DTNB reduction, TNB absorbance 405 nm | Potency, µM (doses to about 114 µM), without a hit: top-dose activity change, negative = inhibition, usual class: inhibitors | hit rate 3% among 360,000 | AID 485364, 2010; note: potency is the fitted concentration of half-maximal effect; % is set by controls: 0 for no effect and ±100 for the full control effect; nearly all actives have a fitted effect of over 60% in size
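First, TGR (20 nM dispensed) and NADPH were mixed with compound. Second, a 15 min room-temperature incubation followed. Third, further NADPH and then DTNB were added to start the reaction. Finally, TNB absorbance was monitored kinetically.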
Shiga inhibitor – A qHTS for Small Molecule Inhibitors of Shiga Toxin; Vero cells, Shiga toxin protein synthesis inhibition reporter; inhibition, % at 38.7 µM; hit rate 9.2% among 290,000; in the data active = inhibition mostly above about 28%, no sharp cut-off; inactive = mostly below about 43%; note: 0% is about no effect
Active calls of the source: *; u = inconclusive; x = no result given. This is one part of a sample in which hits are shown more often than they occur. Unless noted, calls come from the whole dose curve; as a rule, active = well fitted curve in the direction sought with a large enough effect; inconclusive = small, poorly fitted or top-dose-only effect, or another doubt; inactive = no such curve, though single readings can be large; an effect the other way counts as inactive or inconclusive.

SMILES	CHX counter	Tb PYK inh	FBPA Giardia inh	LmPK inhibitor	Sm TGR inh	Shiga inhibitor
COc1ccc(NC(=O)Nc2cccc(OC)c2)cc1	x	6%	x	x	x	x
Nc1nc(O)c(N=Nc2ccc(S(N)(=O)=O)cc2)c(=O)[nH]1	-3	5%	4%	0%	6%	4
O=C(CNc1ccc(Cl)cc1)c1ccc(Br)cc1	-1	0%	-1%	2%	-3%	12
O=C(Nc1ccc2nc(-c3ccco3)c(-c3ccco3)nc2c1)N1CCN(c2ccccn2)CC1	-5	u	u	1%	2µM*	-3
C=CCn1c(O)c(N=O)c2ccccc21	-2	-4%	-2%	1%	10%	-9
CCSc1nc(N)c2c3c(sc2n1)CN(C)CC3	-2	x	-17%	-2%	-11%	-2
Cn1nnc(NC(=S)NC(=O)c2ccco2)n1	8	-27%	1.3µM*	-1%	u	7
C/C1=C2/[N-]C(C(CC(N)=O)[C@@]2(C)CCC(=O)NCC(C)OP(=O)([O-])O[C@H]2[C@@H](O)[C@@H](n3cnc4cc(C)c(C)cc43)O[C@@H]2CO)[C@]2(C)N=C(/C(C)=C3N=C(/C=C4N=C1C(CCC(N)=O)C\4(C)C)[C@@H](CCC(N)=O)[C@]\3(C)CC(N)=O)[C@@H](CCC(N)=O)[C@]2(C)CC(N)=O.CC(=O)O.[Co] (some centres not stated)	x	-10%	x	x	x	x
COc1ccc2nc(SCC(=O)NC3CCCCC3)[nH]c2c1	-1	-5%	-9%	6%	2%	48
COc1ccc(C=CC(=O)c2ccc([N+](=O)[O-])cc2)cc1	x	2%	x	x	x	x
O=C(CS(=O)(=O)c1ccccc1)c1ccc2c(c1)OCCO2	45*	6%	1%	13µM*	u	58*
CCOc1ccc(NC(=O)CN(C)C(=O)c2cc(C)on2)cc1OCC	x	-3%	x	x	0%	x
COc1ccc(C(=O)Nc2cnccn2)cc1[N+](=O)[O-]	1	3%	6%	-6%	5%	-7
Cc1cc(N)n(-c2ccccn2)n1	17*	1%	1%	-12%	16%	72*
COC(=O)c1ccc(COc2cc(C)cc3oc(=O)c4c(c23)CCCC4)o1	9	1%	0%	4%	-3%	-1
O=C(Nc1ccc(F)cc1)Nc1nnc(-c2ccccc2)o1	-1	-3%	3%	-4%	4%	-10
O=C(Nc1ccc(C2CC2(Cl)Cl)cc1)c1ccccc1Br (configuration not stated)	45*	14%	-16%	1%	-7%	57*
CCOC(=S)SCC(=O)Nc1nc(C)c(C)s1	24*	-4%	-12%	3%	8%	49*
COc1ccc(Cl)cc1NC(=O)C1CCN(S(=O)(=O)c2ccc3c(c2)CCCN3C(=O)C2CCC2)CC1	x	0%	x	x	-3%	x
CCc1sc(C(=O)Nc2ccc(F)cc2C)cc1C	15*	-9%	-2%	3%	-16%	74*
Cc1ccccc1Cn1c(SCc2ccc(C(=O)NC3CCCCC3)cc2)nc2ccncc21	x	2%	x	x	9%	x
O=C(O)COc1nn(Cc2ccccc2)c2ccccc12	x	0%	x	x	x	x
N#CCSc1nc2ccc(N3CCCCC3)cc2c(=O)n1Cc1ccccc1	21*	-8%	-24%	4%	u	38*
CN(C)c1ncc2nc(-c3ccccc3)c(=O)n(-c3ccccc3)c2n1	x	x	-2%	x	x	x
COc1ccc(NC(=O)N2CC3(CCN(C(=O)c4c(C)noc4C)CC3)C2)cc1	x	0%	-7%	x	x	x
SMILES	CHX counter	Tb PYK inh	FBPA Giardia inh	LmPK inhibitor	Sm TGR inh	Shiga inhibitor
CCCCCC(O)(CCN1CCCCC1)c1ccc(OCC)cc1 (configuration not stated)	-4	-19%	5%	0%	1µM*	-10
CC(C)CC(NC(=O)/C(=C/c1ccco1)NC(=O)c1ccc(Br)o1)C(=O)O (configuration not stated)	-3	-8%	-25%	11%	45µM*	-3
CC(=O)N1CCCc2cc(S(=O)(=O)N3CCN(c4ccc(F)cc4)CC3)ccc21	x	-1%	x	x	-2%	x
c1ccc(CSCc2ccccc2)cc1	x	7%	x	x	1%	x
O=C(NCCc1ccccc1)c1ccc(Cl)nc1	33*	-12%	3%	6%	-7%	60*
O=S(=O)(/C(=C\c1ccc(C(F)(F)F)cc1)c1nc2ccccc2[nH]1)c1ccccc1	x	-3%	x	x	x	x
NC1CCN(c2cccc(Cl)n2)CC1	x	4%	-6%	x	x	x
CCCCSCCCNC(=O)c1c[nH]c2ccc(S(=O)(=O)Nc3cccc(OC)c3)cc2c1=O	x	1%	x	x	7%	x
NCCCC(O)(P(=O)(O)O)P(=O)(O)O	-4	2%	0%	x	x	10
Cc1cccc(OC(=O)Nc2ccc(C(=O)O)c(O)c2)c1	x	-15%	x	x	x	x
COc1ccccc1C=CC(=O)C=Cc1ccccc1OC	x	0%	x	x	x	x
COc1cccc(N2CC(C(=O)Nc3nnc(SCC(=O)NCc4ccco4)s3)CC2=O)c1 (configuration not stated)	-3	-1%	-24%	-1%	50µM*	-5
CCOC(=O)CC1COCCN1C(=O)CCc1nnc(-c2ccsc2)o1 (configuration not stated)	33*	0%	0%	-1%	u	34
N/C(=N\OC(=O)/C=C/c1ccccc1Cl)c1cccnc1	63*	-8%	0%	-2%	-1%	112*
Clc1ccc(-c2csc(N/N=C/c3ccco3)n2)cc1	38*	-10%	-11%	2%	-13%	79*
CC(C)c1ccc(NC(=S)NNC(=O)c2cccnc2)cc1	13	-10%	15%	-1%	x	19
O=C(Nc1ccc(NC(=O)c2cccs2)cc1)c1cccs1	43*	2%	3%	-4%	9%	83*
Cc1ccc(-n2c(C)cc(C(=O)COC(=O)c3ccc[nH]c3=O)c2C)cc1	40*	-8%	-1%	-1%	-5%	58*
O=C(Nc1nc2ccc(S(=O)(=O)N3CCOCC3)cc2s1)c1cccs1	18*	-8%	10%	6%	9%	39*
CCSc1ncc(/C=N/Nc2ccc([N+](=O)[O-])cc2)n1C	25*	1%	4%	-4%	17%	55*
O=c1oc2ccccc2n1CCCOc1ccccc1	33*	4%	-4%	7%	9%	95*
CCn1c(SCC(=O)Nc2cc(C)ccc2F)nnc1-c1ccccc1O	x	-5%	x	x	5%	x
O=C(c1nc2n(n1)C(c1ccc(Cl)cc1)C=C(c1ccccc1)N2)N1CCOCC1 (configuration not stated)	1	-2%	-8%	8%	10µM*	-8
CCOc1ccc(N(CC(=O)Nc2ccccc2)S(C)(=O)=O)cc1	19*	-15%	0%	1%	8%	50*

Source: PubChem (National Center for Advancing Translational Sciences (NCATS))
